Laboratory results from PubChem BioAssay (EPA / NIEHS).
Activity calls are given as the source filed them. The calls were made as follows: active = hit-call score of the fitted dose curve at least 0.9, where 1 is the maximum; inactive = score below 0.9.

Key:
Settings in all cases: mRNA level, 48 h; actives raise or lower the signal
[1] = read-out: MicroRNA 122 (MIR122), gene 406906; assay: LTEA_HepaRG_MIR122: Life Technologies and Expression Analysis (LTEA) Assay for MicroRNA 122 (MIR122) using HepaRG (AID 2283516); also: the transcript read is the microRNA miR-122
In short: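 Differentiated human HepaRG cells in serum-free induction medium exposed 48 h to 8 half-log concentrations from 100 uM in 0.5% DMSO, duplicate. MIR122 quantified by Fluidigm TaqMan qRT-PCR, normalised to ACTB, GAPDH, POLR2A; fold change fitted bidirectionally versus DMSO.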

[2] = read-out: matrix metalloproteinase-10 (MMP10), MMP10 (gene 4319); assay: LTEA_HepaRG_MMP10: Life Technologies and Expression Analysis (LTEA) Assay for matrix metalloproteinase-10 (MMP10) using HepaRG (AID 2283517)
In short: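 HepaRG, collagen I, ~100,000 cells/well; serum-free induction medium; 48 h exposure, duplicate, 8-pt half-log to 100 uM, 0.5% DMSO. Readout: TaqMan qRT-PCR, normalized to ACTB/GAPDH/POLR2A; bidirectional fit vs DMSO.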

MYC, MYC (gene 4609) = assay: LTEA_HepaRG_MYC: Life Technologies and Expression Analysis (LTEA) Assay for MYC using HepaRG (AID 2283518)
In short: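 Differentiated HepaRG cells exposed 48 h in serum-free induction medium to 8 concentrations (top 100 uM, half-log steps; 0.5% DMSO), duplicate. MYC mRNA measured by Fluidigm qRT-PCR, normalized to ACTB, GAPDH, POLR2A; bidirectional fit versus DMSO.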

[3] = read-out: matrix metalloproteinase-3 (MMP3), MMP3 (gene 4314); assay: LTEA_HepaRG_MMP3: Life Technologies and Expression Analysis (LTEA) Assay for matrix metalloproteinase-3 (MMP3) using HepaRG (AID 2283519)
In short: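 Differentiated human HepaRG cells, plated 48 h on collagen I, were exposed in duplicate for 48 h in serum-free induction medium to eight half-log concentrations up to 100 uM in 0.5% DMSO. MMP3 mRNA was quantified by TaqMan qRT-PCR, normalised to ACTB, GAPDH and POLR2A.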

[4] = read-out: Paternally Expressed 10 (PEG10), PEG10 (gene 23089); assay: LTEA_HepaRG_PEG10: Life Technologies and Expression Analysis (LTEA) Assay for Paternally Expressed 10 (PEG10) using HepaRG (AID 2283520)
In short: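 Differentiated HepaRG cells exposed 48 h in serum-free induction medium to eight half-log concentrations topping at 100 uM, 0.5% DMSO, in duplicate. PEG10 mRNA quantified by TaqMan qRT-PCR, normalized to ACTB, GAPDH and POLR2A; bidirectional fit versus DMSO.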

[5] = read-out: Nuclear factor NF-kappa-B p105 subunit (Homo sapiens) (UniProt P19838); assay: LTEA_HepaRG_NFKB1: Life Technologies and Expression Analysis (LTEA) Assay for Nuclear Factor Kappa B Subunit 1 (NFKB1) using HepaRG (AID 2283521);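 also: TaqMan qRT-PCR transcript normalised to ACTB GAPDH and POLR2A housekeeping genes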
In short: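 Differentiated human HepaRG cells in serum-free induction medium with 0.5% DMSO were exposed for 48 h to eight half-log concentrations, top 100 uM, in duplicate. NFKB1 mRNA measured by Fluidigm TaqMan qRT-PCR, normalised to ACTB, GAPDH and POLR2A; bidirectional fit versus DMSO.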

[6] = read-out: Protein phosphatase 2A (PPP2R4), PTPA (gene 5524); assay: LTEA_HepaRG_PPP2R4: Life Technologies and Expression Analysis (LTEA) Assay for Protein phosphatase 2A (PPP2R4) using HepaRG (AID 2283522)
In short: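 Differentiated human HepaRG cells in serum-free induction medium were exposed 48 h to 8 concentrations (top 100 µM, half-log steps, duplicate) in 0.5% DMSO. PPP2R4 mRNA was measured by TaqMan qRT-PCR, normalised to ACTB, GAPDH and POLR2A, and fitted bidirectionally versus DMSO.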

[7] = read-out: Phosphatase and tensin (PTEN), PTEN (gene 5728); assay: LTEA_HepaRG_PTEN: Life Technologies and Expression Analysis (LTEA) Assay for Phosphatase and tensin (PTEN) using HepaRG (AID 2283523)
In short: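 Differentiated human HepaRG cells, plated 48 h then switched to serum-free induction medium, were exposed in duplicate for 48 h to eight half-log concentrations up to 100 uM in 0.5% DMSO. PTEN mRNA measured by TaqMan qRT-PCR, normalized to ACTB/GAPDH/POLR2A, bidirectional fit versus DMSO.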

[8] = read-out: solute carrier (SLC22A1), SLC22A1 (gene 6580); assay: LTEA_HepaRG_SLC22A1: Life Technologies and Expression Analysis (LTEA) Assay for solute carrier (SLC22A1) using HepaRG (AID 2283524)
In short: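 Human HepaRG cells were plated 48 h, switched to serum-free induction medium, then exposed in duplicate for 48 h to 8-point half-log series from 100 uM in 0.5% DMSO. SLC22A1 mRNA measured by qRT-PCR, normalized to ACTB/GAPDH/POLR2A, fitted bidirectionally versus DMSO.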

[9] = read-out: Pyruvate Dehydrogenase Kinase 4 (PDK4), PDK4 (gene 5166); assay: LTEA_HepaRG_PDK4: Life Technologies and Expression Analysis (LTEA) Assay for Pyruvate Dehydrogenase Kinase 4 (PDK4) using HepaRG (AID 2283525)
In short: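 Differentiated human HepaRG cells, pre-cultured 48 h, were exposed in duplicate for 48 h in serum-free induction medium to eight half-log concentrations up to 100 uM in 0.5% DMSO. PDK4 mRNA was quantified by qRT-PCR, normalized to ACTB, GAPDH and POLR2A, bidirectional fitting versus DMSO.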

[10] = read-out: NAD(P)H dehydrogenase [quinone] 1 (NQO1), NQO1 (gene 1728); assay: LTEA_HepaRG_NQO1: Life Technologies and Expression Analysis (LTEA) Assay for NAD(P)H dehydrogenase [quinone] 1 (NQO1) using HepaRG (AID 2283526)
In short: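 Differentiated human HepaRG cells in serum-free induction medium, dosed in duplicate for 48 h at 8 half-log concentrations up to 100 uM in 0.5% DMSO. NQO1 mRNA by qRT-PCR normalized to ACTB, GAPDH, POLR2A; bidirectional fit versus DMSO baseline.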

[11] = read-out: Nuclear factor erythroid 2-related factor 2 (Homo sapiens) (UniProt Q16236); assay: LTEA_HepaRG_NFE2L2: Life Technologies and Expression Analysis (LTEA) Assay for Nuclear factor erythroid 2-related factor 2 (NFE2L2) Transcription Factor using HepaRG (AID 2283527);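 also: TaqMan qRT-PCR transcript level normalised to ACTB GAPDH and POLR2A housekeeping genes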
In short: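 Differentiated human HepaRG cells in serum-free induction medium were exposed for 48 h to eight concentrations (top 100 uM, half-log dilutions, 0.5% DMSO), in duplicate. NFE2L2 mRNA was quantified by TaqMan qRT-PCR, normalized to ACTB, GAPDH and POLR2A, with bidirectional fitting versus DMSO.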

[12] = read-out: succinate dehydrogenase complex iron sulfur subunit B (SDHB), SDHB (gene 6390); assay: LTEA_HepaRG_SDHB: Life Technologies and Expression Analysis (LTEA) Assay for succinate dehydrogenase complex iron sulfur subunit B (SDHB) using HepaRG (AID 2283528)
In short: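 HepaRG cells (~100,000/well, plated 48 h) exposed in duplicate for 48 h in serum-free induction medium to 8-point half-log series from 100 uM in 0.5% DMSO; mRNA by qRT-PCR normalised to ACTB, GAPDH, POLR2A; bidirectional fit versus DMSO.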

[13] = read-out: Signal transducer and activator of transcription 3 (Homo sapiens) (UniProt P40763); assay: LTEA_HepaRG_STAT3: Life Technologies and Expression Analysis (LTEA) Assay for Signal transducer and activator of transcription (STAT3) using HepaRG (AID 2283529)
In short: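 Differentiated human HepaRG cells in serum-free induction medium were exposed in duplicate for 48 h to eight half-log concentrations up to 100 uM in 0.5% DMSO. STAT3 mRNA was quantified by TaqMan qRT-PCR, normalized to ACTB, GAPDH and POLR2A, and fitted bidirectionally against DMSO.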

[14] = read-out: solute carrier (SLCO1B1), SLCO1B1 (gene 10599); assay: LTEA_HepaRG_SLCO1B1: Life Technologies and Expression Analysis (LTEA) Assay for solute carrier (SLCO1B1) using HepaRG (AID 2283530)
In short: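 Differentiated human HepaRG cells were exposed for 48 h in serum-free induction medium to eight half-log concentrations, top 100 uM, in 0.5% DMSO. SLCO1B1 mRNA was measured by qRT-PCR, normalized to ACTB, GAPDH and POLR2A, and fitted bidirectionally against DMSO.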

[15] = read-out: sulfotransferase 2A1 (SULT2A1), SULT2A1 (gene 6822); assay: LTEA_HepaRG_SULT2A1: Life Technologies and Expression Analysis (LTEA) Assay for sulfotransferase 2A1 (SULT2A1) using HepaRG (AID 2283531)
In short: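 HepaRG human liver cells, 48 h exposure in serum-free induction medium to 8 half-log concentrations topping at 100 µM (0.5% DMSO), duplicate wells. SULT2A1 mRNA measured by TaqMan qRT-PCR, normalized to ACTB/GAPDH/POLR2A; bidirectional fit against DMSO.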

[16] = read-out: Transforming Growth Factor (TGFA), TGFA (gene 7039); assay: LTEA_HepaRG_TGFA: Life Technologies and Expression Analysis (LTEA) Assay for Transforming Growth Factor (TGFA) using HepaRG (AID 2283532)
In short: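 Differentiated human HepaRG cells, plated 48 h then switched to serum-free induction medium, were exposed in duplicate for 48 h to 8-point half-log series from 100 uM in 0.5% DMSO. TGFA mRNA measured by qRT-PCR, normalized to ACTB/GAPDH/POLR2A, bidirectional fit versus DMSO.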

[17] = read-out: Transforming Growth Factor (TGFB1), TGFB1 (gene 7040); assay: LTEA_HepaRG_TGFB1: Life Technologies and Expression Analysis (LTEA) Assay for Transforming Growth Factor (TGFB1) Transporter using HepaRG (AID 2283533)
In short: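 Differentiated HepaRG cells exposed 48 hr in serum-free induction medium to eight half-log concentrations up to 100 uM (0.5% DMSO), duplicate; TGFB1 mRNA by TaqMan qRT-PCR normalised to ACTB, GAPDH, POLR2A; bidirectional fit against DMSO.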

TIMP1, TIMP1 (gene 7076) = assay: LTEA_HepaRG_TIMP1: Life Technologies and Expression Analysis (LTEA) Assay for TIMP1 using HepaRG (AID 2283534);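 also: TaqMan qRT-PCR signal normalized to ACTB GAPDH and POLR2A housekeeping genes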
In short: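 Differentiated HepaRG cells exposed 48 h in serum-free induction medium, duplicates, eight half-log concentrations from 100 uM in 0.5% DMSO. TIMP1 mRNA by qRT-PCR normalized to ACTB, GAPDH, POLR2A; bidirectional fitting against DMSO.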

[18] = read-out: Tumor necrosis factor receptor 1 (TNFRSF1A), TNFRSF1A (gene 7132); assay: LTEA_HepaRG_TNFRSF1A: Life Technologies and Expression Analysis (LTEA) Assay for Tumor necrosis factor receptor 1 (TNFRSF1A) using HepaRG (AID 2283535)
In short: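 Differentiated HepaRG cells in serum-free induction medium, exposed 48 h in duplicate to 8 half-log concentrations up to 100 uM in 0.5% DMSO. TNFRSF1A mRNA by Fluidigm TaqMan qRT-PCR, normalized to ACTB, GAPDH, POLR2A; bidirectional fit.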

Measured: AC50

Sequence of Nuclear factor NF-kappa-B p105 subunit (Homo sapiens) (P19838 whole entry, looked up): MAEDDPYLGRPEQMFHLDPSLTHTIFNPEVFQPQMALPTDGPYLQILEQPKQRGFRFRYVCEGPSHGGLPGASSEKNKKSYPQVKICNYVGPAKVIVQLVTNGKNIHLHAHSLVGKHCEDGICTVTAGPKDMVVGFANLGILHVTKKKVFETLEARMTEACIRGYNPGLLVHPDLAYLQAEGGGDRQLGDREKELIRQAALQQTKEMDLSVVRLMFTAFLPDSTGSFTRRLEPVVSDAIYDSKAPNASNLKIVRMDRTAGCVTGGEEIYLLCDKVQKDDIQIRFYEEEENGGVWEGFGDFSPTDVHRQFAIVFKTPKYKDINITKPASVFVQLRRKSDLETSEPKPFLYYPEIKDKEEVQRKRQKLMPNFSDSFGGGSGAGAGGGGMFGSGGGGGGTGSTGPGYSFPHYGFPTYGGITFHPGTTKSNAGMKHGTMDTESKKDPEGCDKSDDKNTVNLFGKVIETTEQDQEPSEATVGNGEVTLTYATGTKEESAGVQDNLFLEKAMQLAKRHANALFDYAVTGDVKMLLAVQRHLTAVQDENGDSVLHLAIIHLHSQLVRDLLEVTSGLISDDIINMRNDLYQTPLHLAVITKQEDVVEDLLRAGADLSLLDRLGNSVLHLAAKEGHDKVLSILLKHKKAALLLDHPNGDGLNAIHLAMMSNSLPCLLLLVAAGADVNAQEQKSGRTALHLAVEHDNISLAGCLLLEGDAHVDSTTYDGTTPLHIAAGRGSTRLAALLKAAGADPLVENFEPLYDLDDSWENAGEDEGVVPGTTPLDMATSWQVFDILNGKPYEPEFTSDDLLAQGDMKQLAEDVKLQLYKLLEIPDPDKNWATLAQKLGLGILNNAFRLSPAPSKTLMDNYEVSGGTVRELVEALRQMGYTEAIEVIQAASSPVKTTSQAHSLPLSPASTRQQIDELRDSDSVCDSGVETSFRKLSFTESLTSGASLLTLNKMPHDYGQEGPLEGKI
Sequence of Signal transducer and activator of transcription 3 (Homo sapiens) (P40763 whole entry, looked up): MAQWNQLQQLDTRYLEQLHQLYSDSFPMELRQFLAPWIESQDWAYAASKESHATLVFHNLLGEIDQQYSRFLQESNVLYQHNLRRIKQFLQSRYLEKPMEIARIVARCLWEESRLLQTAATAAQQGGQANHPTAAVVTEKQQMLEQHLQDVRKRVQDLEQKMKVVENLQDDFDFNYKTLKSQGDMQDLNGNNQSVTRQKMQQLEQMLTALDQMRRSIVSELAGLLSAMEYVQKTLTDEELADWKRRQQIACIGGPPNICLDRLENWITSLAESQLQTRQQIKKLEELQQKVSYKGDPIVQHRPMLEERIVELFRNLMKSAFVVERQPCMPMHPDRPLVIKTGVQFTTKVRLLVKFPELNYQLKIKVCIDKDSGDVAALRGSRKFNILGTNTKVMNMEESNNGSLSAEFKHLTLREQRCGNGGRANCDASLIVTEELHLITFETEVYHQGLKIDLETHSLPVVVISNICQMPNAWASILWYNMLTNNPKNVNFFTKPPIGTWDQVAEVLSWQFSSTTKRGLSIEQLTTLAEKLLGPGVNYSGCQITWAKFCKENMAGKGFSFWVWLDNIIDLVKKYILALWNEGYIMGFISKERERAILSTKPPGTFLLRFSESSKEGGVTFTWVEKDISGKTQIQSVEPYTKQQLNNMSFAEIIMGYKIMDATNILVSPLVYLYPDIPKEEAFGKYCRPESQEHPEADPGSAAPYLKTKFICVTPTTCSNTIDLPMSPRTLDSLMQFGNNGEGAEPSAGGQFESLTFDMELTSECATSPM
Sequence of Nuclear factor erythroid 2-related factor 2 (Homo sapiens) (Q16236 whole entry, looked up): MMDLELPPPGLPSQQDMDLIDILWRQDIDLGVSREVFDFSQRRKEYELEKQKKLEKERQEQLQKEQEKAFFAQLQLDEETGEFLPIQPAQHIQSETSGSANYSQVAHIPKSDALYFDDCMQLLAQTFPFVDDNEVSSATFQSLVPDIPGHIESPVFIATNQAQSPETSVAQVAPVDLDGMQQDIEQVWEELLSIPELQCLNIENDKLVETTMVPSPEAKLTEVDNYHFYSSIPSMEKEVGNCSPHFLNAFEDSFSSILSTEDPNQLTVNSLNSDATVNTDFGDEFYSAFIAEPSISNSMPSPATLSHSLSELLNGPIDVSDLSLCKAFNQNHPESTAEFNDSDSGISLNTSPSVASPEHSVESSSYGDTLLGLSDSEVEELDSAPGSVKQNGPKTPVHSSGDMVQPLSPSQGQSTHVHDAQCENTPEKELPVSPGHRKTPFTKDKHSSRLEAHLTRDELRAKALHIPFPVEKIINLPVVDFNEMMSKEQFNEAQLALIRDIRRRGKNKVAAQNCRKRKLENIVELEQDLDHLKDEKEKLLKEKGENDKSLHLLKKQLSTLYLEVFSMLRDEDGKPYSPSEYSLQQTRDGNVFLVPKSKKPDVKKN

Cc1ccc(C(C)(C)C)c(O)c1
inactive: all assays above

O=C1O[C@H]([C@H](O)CO)C(O)=C1O
not listed: [5] | [9] | [11] | [14]
inactive: all other assays above

O=C1c2c(O)cccc2Cc2cccc(O)c21
not listed: [5] | [8] | [11] | [17]
inactive: all other assays above

C=CCc1ccc(OC)c(OC)c1
active: [7] 0.0454 µM | [14] 0.315 µM | [16] 9.92 µM
not listed: [1] | [17]
inactive: all other assays above

CC1(C)C(=O)NC(=O)N1CO
not listed: [1]
inactive: all other assays above

Cn1cnc2c1c(=O)[nH]c(=O)n2C
not listed: [1]
inactive: all other assays above

CCc1nc(N)nc(N)c1-c1ccc(Cl)cc1
active: [1] 33.2 µM | MYC, MYC (gene 4609) 78.7 µM | [4] 38.9 µM | [8] 21.1 µM | [9] 50 µM | [15] 1.33 µM
not listed: [5] | [11] | [17]
inactive: all other assays above
